# PLK1 PBD inh: inhibitors of human PLK1 polo-box domain binding; P53350; Plk1 PBD binding of FITC phosphopeptide, fluorescence polarization; Potency, µM, actives largely listed as inhibitors; hit rate 2.8% among 360,000; AID 720504; also: series mostly up to about 57 µM; nearly all actives have a fitted effect of over 65% in size
# BAZ2B block: BAZ2B (human) inhibition; Potency, µM (doses to about 114 µM), actives largely listed as inhibitors; AlphaScreen BAZ2B-H3K14Ac peptide displacement; hit rate 4.4% among 360,000; also: nearly all actives have a fitted effect of over 60% in size
#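 AlphaScreen displacement: compounds (up to 110uM) incubated 30 min at room temperature with a preformed 50 nM BAZ2B/50 nM biotinylated H3K14Ac peptide complex in PBS pH 7.4 with Tween-20. Donor and acceptor beads at 10 ug/mL final added, 20 min light-protected before reading.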
# JMJD2A Tudor inh: JMJD2A Tudor domain (human) inhibition | O75164 | AlphaScreen JMJD2A-Tudor / H3K4me3 peptide binding | Potency, µM (top dose mostly 114 µM), most hits filed as inhibitors | hit rate 4.4% among 390,000 | AID 504339; also: nearly all actives have a fitted effect of over 50% in size
# HP1b binding inh: inhibitors of HP1-beta chromodomain binding to methylated histone tails; AlphaScreen HP1-beta / biotin-H3K9me3 peptide binding; Potency, µM (series often up to 114 µM), most hits filed as inhibitors; hit rate 0.56% among 390,000; also: nearly all actives have a fitted effect of over 70% in size
#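 HP1-beta protein (50 nM final) preincubated 30 min at room temperature with biotinylated H3(1-18)K9me3 peptide (50 nM) in PBS pH 7.4, 0.01% Tween-20, then compound added for 30 min. AlphaScreen streptavidin donor/nickel chelate acceptor beads (10 ug/mL final), 30 min dark, luminescence read.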
# Sfp PPTase inh: Sfp phosphopantetheinyl transferase inhibition; Q9F4F7; Biochemical Sfp PPTase activity, qHTS; Potency, µM, hits mostly inhibitors; hit rate 3.5% among 310,000; AID 1490;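 also: the enzyme is Sfp with the accession as filed and its product quenches rhodamine fluorescence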
#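 Compounds were incubated with enzyme (final 15 nM) for 15 min at room temperature before substrate addition started the reaction. Fluorescence at 525 nm excitation, 598 nm emission was recorded immediately and after 30 minutes.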
# G9a inh: inhibitors of human histone lysine methyltransferase G9a; Q96KQ7; G9a H3K9 monomethylation, AlphaScreen, 2 h; Potency, µM (doses to about 102 µM), usual class: inhibitors; hit rate 8.8% among 350,000; AID 504332; also: nearly all actives have a fitted effect of over 75% in size
#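 Signal arises when biotinylated H3K9 peptide, once monomethylated, bridges streptavidin donor and antibody-captured acceptor beads. Enzyme at 20 nM was preincubated 15 min with test compounds; peptide 500 nM and SAM 20 uM then reacted for 2 h.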
# Hits are given with their value; - = inactive; ? = inconclusive; . = no result given; [ ] = remark or other dose. A selection: hits, their analogues and other compounds. The true share with any hit is near 12%. Calls follow the shape of the dose curve; as a rule, active = well fitted curve in the direction sought with a large enough effect; inconclusive = small, poorly fitted or top-dose-only effect, or another doubt; inactive = no such curve, though single readings can be large; an effect the other way counts as inactive or inconclusive.
SMILES,PLK1 PBD inh,BAZ2B block,JMJD2A Tudor inh,HP1b binding inh,Sfp PPTase inh,G9a inh
Cc1sc(-n2cccc2)c(C(=O)O)c1C,-,50µM,-,-,-,-
CCOc1ccc(CN2CCNC(=O)C2CC(=O)NCc2cc(C)n(C)n2)cc1 (stereo not given),-,-,-,-,-,40µM
COc1ccc2c(c1)O[C@@H](c1ccc3c(c1)OCO3)[C@H](OC(=O)Nc1cc(OC)c(OC)c(OC)c1)C2=O,.,-,.,.,-,?
CCc1ccccc1N(CC(=O)N/N=C/c1ccc(OC(=O)OC)c(OC)c1)S(C)(=O)=O,24µM,-,-[11.4 µM],-,-,-
Cc1ccc(NS(=O)(=O)c2ccc(NC(=O)c3ccccc3C(=O)O)cc2)cc1C,-,.,-,-,.,.
O=C(O)CCN1C(=O)/C(=C\c2ccncc2)SC1=S,-,-,-,-,?,56µM
O=C(NC(=S)Nc1ccc(CN2CCOCC2)cc1)c1ccc2c(c1)OCCO2,-,?,?,?,?,44.7µM
Cc1ccc(S(=O)(=O)NCC(c2ccc(N(C)C)cc2)N2CCOCC2)cc1 (stereo not given),.,-,?,-,.,?
C(=N\N1CCN(Cc2ccccc2)CC1)/c1cccnc1,-,-,-,-,-,?
COCCn1c(N)c(C(=O)c2cccc(S(=O)(=O)N3CCCCCC3)c2)c(=O)[nH]c1=O,-,-,-,-,.,-[12.7 µM]
CCC1(C)Cc2ccccc2/C(=C/C(=O)N2CCCCC2)N1 (stereo not given),-,?,?,-,-,40µM
CCCCOC(=O)c1cc(-c2ccc(/C=N/n3cnnc3)o2)ccc1Cl,-,.,56.2µM,-,.,.
Cc1cccc(Nc2nc3c(S(=O)(=O)c4ccc(Br)cc4)nnn3c3ccsc23)c1C,.,-,-,-,.,-
O=C1NC(c2cccc(Br)c2)=N/C1=C\c1ccco1,-,?,?,-,?,?
COc1cccc(CNC(=O)CSc2n[nH]c(-c3ccccc3Cl)n2)c1OC,.,-,-,-,.,-
CC(C)(O)C(=O)NNC(=S)NCc1ccco1,-,?,-,-,-,-
COc1ccc(N2CCN(C(=O)CSc3nc(-c4ccc(C(C)C)cc4)no3)CC2)cc1,.,-,-,-,.,-
O=C1NC(c2ccccc2)=N/C1=C/c1ccco1,-,-,-,-,?,22.4µM
CC(C)Sc1nc2ccccc2[nH]1,-,-,-,-,-,56µM
CCOC(=S)SCc1cn2ccccc2n1,-,-,-,-,50µM,?
CC(C)(C)[C@H]1COC(=O)CC/C=C\C[C@@H](CC(=O)N(CCO)Cc2ccccc2)C(=O)N1,-,.,-,-,.,.
O=C(CCNC(=O)c1ccc(Br)cc1)Nc1cccc(S(=O)(=O)N2CCCC2)c1,-,-,-,-,.,45µM
Cc1ccc(NC(=O)c2cc3ccccn3n2)cc1F,.,-,-,-,.,-
CN(C(=O)CSc1nncn2c1cc1occc12)c1ccccc1,.,-,-,-,.,-
CC(C)(C)c1ccc(C(=O)CC(Sc2ccc(Cl)cc2)C(=O)O)cc1 (stereo not given),10.6µM,-,-,-,20µM,44.7µM
COc1ccc(OC)c(CCNC(=O)c2ccc3c(c2)N(Cc2ccc(C)cc2)CCS3)c1,.,-,?,-,.,?
Cc1ccc2nc3c(cc(C#N)c(=N)n3Cc3cccnc3)c(=O)n2c1,.,-,.,.,-,-
CC1=NN(c2ccc(Cl)cc2)C(=O)C1C(c1cccc(O)c1)c1c(C)[nH]n(-c2ccc(Cl)cc2)c1=O (stereo not given),5.32µM,44.7µM,56.2µM,?,-,?
